Data as given in PubChem BioAssay (Tox21).
Values joined by “and” are separate entries in the source; they are usually repeats but may differ in a detail not shown here. Equal entries are not always repeated. Records with an inconclusive call do not appear. Entries that show only a call come without a potency. A structure can be active in one record and inactive in another. Active and inactive are the calls of the source. Calls come from the whole dose curve.

Tests used:
[1] = target: Acetylcholinesterase (Homo sapiens) (UniProt P22303); assay: Acetylcholinesterase (AChE) small molecule antagonists: colormetric cell-based qHTS assay (AID 1347395); settings: SH-SY5Y cells AChE activity, colorimetric (Ellman); series mostly up to 115 µM; note: nearly all actives have a fitted effect of over 30% in size; note: potency is the fitted concentration of half-maximal effect
Sequence of Acetylcholinesterase (Homo sapiens) (P22303 whole entry, looked up): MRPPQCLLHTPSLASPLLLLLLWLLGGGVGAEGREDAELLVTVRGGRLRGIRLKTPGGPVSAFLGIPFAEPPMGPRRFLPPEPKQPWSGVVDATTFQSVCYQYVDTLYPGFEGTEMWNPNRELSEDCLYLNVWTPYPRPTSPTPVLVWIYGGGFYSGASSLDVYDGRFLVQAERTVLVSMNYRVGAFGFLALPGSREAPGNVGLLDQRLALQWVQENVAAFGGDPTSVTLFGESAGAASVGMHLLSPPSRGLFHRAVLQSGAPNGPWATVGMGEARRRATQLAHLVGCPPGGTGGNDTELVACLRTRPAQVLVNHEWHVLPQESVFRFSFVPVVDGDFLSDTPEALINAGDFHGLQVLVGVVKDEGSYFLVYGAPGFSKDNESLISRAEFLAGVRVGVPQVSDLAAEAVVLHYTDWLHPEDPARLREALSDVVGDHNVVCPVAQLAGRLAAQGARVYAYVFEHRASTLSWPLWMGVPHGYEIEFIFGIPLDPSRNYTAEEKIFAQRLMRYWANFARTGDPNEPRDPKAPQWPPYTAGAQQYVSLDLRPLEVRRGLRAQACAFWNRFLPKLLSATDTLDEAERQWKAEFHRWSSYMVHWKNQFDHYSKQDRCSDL
Method in brief: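 In this cell-based qHTS, attached SH-SY5Y cells were treated with test chemicals for 30 min, after which acetylthiocholine hydrolysis was followed by DTNB colour development over 90 min at 37 C.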

[2] = target: Acetylcholinesterase (Homo sapiens) (UniProt P22303); assay: Acetylcholinesterase (AChE) small molecule antagonists: enzyme-based qHTS assay (AID 1347397); settings: Potency: AChE enzyme activity inhibition; outcome: AChE enzyme activity inhibition; series mostly up to 115 µM; note: nearly all actives have a fitted effect of over 55% in size
Method in brief: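 rhAChE 50 mU/mL (dispensed) + cpd or DMSO, 30 min RT; add DTNB/acetylthiocholine cocktail, 10 min RT; colorimetric thiocholine readout. qHTS, 1536-well format.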

[3] = target: Acetylcholinesterase (Homo sapiens) (UniProt P22303); assay: Acetylcholinesterase (AChE) small molecule antagonists: fluorescence cell-based qHTS assay (AID 1347398); settings: SH-SY5Y cells; Potency: AChE activity; outcome: AChE activity; series mostly up to 115 µM; note: nearly all actives have a fitted effect of over 50% in size
Method in brief: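 Read-out is Thiolite Green fluorescence at Ex/Em = 490/520 nm, formed by reaction with thiocholine released when cellular AChE in SH-SY5Y cells hydrolyzes acetylthiocholine. Compounds were preincubated 30 min at 37 C before substrate.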

[4] = target: Acetylcholinesterase (Homo sapiens) (UniProt P22303); assay: Acetylcholinesterase (AChE) small molecule antagonists: enzyme-based qHTS assay with human liver microsomes (AID 1347399); settings: Potency: qHTS inhibition; outcome: qHTS inhibition; series mostly up to 115 µM; note: nearly all actives have a fitted effect of over 60% in size
Method in brief: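 Recombinant human AChE (50 mU/mL in the enzyme mix) and human liver microsomes (0.25 mg/mL final) were preincubated with compound and NADPH (0.25 mg/mL final) for 30 min at 37 C. Acetylthiocholine/DTNB was then added; thiocholine was read colorimetrically after 10 min at room temperature.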

Structure (SMILES)	Potency [1]	Potency [2]	Potency [3]	Potency [4]	activity, negative = inhibition [1]	activity change, negative = inhibition [2]	activity change, negative = inhibition [3]	activity change, negative = inhibition [4]
CCCCCCCCCCC(CO)CCCCCCCC (stereo not drawn)	inactive	inactive	inactive	inactive				
O=C(O)CP(=O)(O)O	inactive	inactive	inactive	inactive				
O=C1CCC(N2C(=O)c3ccccc3C2=O)C(=O)N1 (stereo not drawn)	inactive	inactive	inactive	inactive				
CCCCC/C=C\C/C=C\CCCCCCCC(=O)OC	inactive	inactive	inactive	inactive				
COc1ccc(S(=O)(=O)N2C(=O)[C@@](c3ccccc3OC)(N3C[C@H](O)C[C@H]3C(=O)N(C)C)c3cc(Cl)ccc32)c(OC)c1	inactive	inactive	inactive	inactive				
COCCOC(=O)C1=C(C)NC(C)=C(C(=O)OC(C)C)C1c1cccc([N+](=O)[O-])c1 (stereo not drawn)	inactive	inactive	inactive	inactive				
C[Si]1(C)O[Si](C)(C)O[Si](C)(C)O[Si](C)(C)O1	inactive	inactive	inactive	inactive				
C=C(C)[C@@H]1CC=C(C)CC1	inactive	inactive	inactive	inactive				
Cn1nnc2c(C(N)=O)ncn2c1=O	inactive	inactive	inactive	inactive				
O=C1c2cccc3c2[C@H](CCC3)CN1[C@@H]1CN2CCC1CC2	inactive	inactive	inactive	inactive				
C/C(=C(\CCOP(=O)(O)O)SC(=O)c1ccccc1)N(C=O)Cc1cnc(C)nc1N					-0.469% [at 10.5 µM] (inactive)	0.584% [at 10.5 µM] (inactive)	5.35% [at 10.5 µM] (inactive)	-1.26% [at 10.5 µM] (inactive)
Cc1ccc(C(C)C)c(O)c1	inactive	inactive	inactive	inactive				
O=C(O)C1CCC(C(=O)O)CC1 (stereo not drawn)	inactive	inactive	inactive	inactive				
NC(=S)Nc1cccc2ccccc12					-0.35% [at 10.5 µM] (inactive)	-0.679% [at 10.5 µM] (inactive)	-3.97% [at 10.5 µM] (inactive)	0.729% [at 10.5 µM] (inactive)
COC=O					2.05% [at 10.5 µM] (inactive)	0.267% [at 10.5 µM] (inactive)	-1.7% [at 10.5 µM] (inactive)	0.679% [at 10.5 µM] (inactive)
Cc1ccccc1C(=O)Nc1ccc(C(=O)N2CCCC(N(C)C)c3ccccc32)cc1 (stereo not drawn)	inactive	inactive	inactive	inactive				
CCOCC(=O)O	36.4 µM (active) and inactive	inactive	inactive	inactive				
COC(=O)N[C@H](C(=O)N[C@@H](Cc1ccccc1)[C@@H](O)CN(Cc1ccc(-c2ccccn2)cc1)NC(=O)[C@@H](NC(=O)OC)C(C)(C)C)C(C)(C)C	inactive	inactive	inactive	inactive				
CC1=CC(C)(C)Nc2ccccc21	inactive	inactive	inactive	inactive				
O=C(O)COC(=O)Cc1ccccc1Nc1c(Cl)cccc1Cl	inactive	inactive	inactive	inactive				
C=C(C)c1cccc(C(=C)C)c1	inactive	inactive	inactive	inactive				

Structure (SMILES)	Potency [1]	Potency [2]	Potency [3]	Potency [4]	activity, negative = inhibition [1]	activity change, negative = inhibition [2]	activity change, negative = inhibition [3]	activity change, negative = inhibition [4]
COC(=O)CCCC(=O)OC	inactive	inactive	inactive	inactive				
O=C1CCC/C=C\CCCCCCCCCC1	inactive	inactive	inactive	inactive				
O=C(O)c1cc(Cl)cc(Cl)c1O	inactive	inactive	inactive	inactive				
O=Cc1c2ccccc2c(Cl)c2ccccc12	inactive	inactive	inactive	inactive				
Nc1cc(S(=O)(=O)O)ccc1O	inactive	inactive	inactive	inactive				
CCC(C)(CCC(C)C)C(=O)[O][Sn]([CH3])([CH3])[O]C(=O)C(C)(CC)CCC(C)C (stereo not drawn)	inactive	inactive	inactive	inactive				
C/C=C/c1ccc(O)c(OC)c1	inactive	inactive	inactive	inactive				
CC(C)CCCC(=O)O	inactive	inactive	inactive	inactive				
Cc1ncc([N+](=O)[O-])n1C	inactive	inactive	inactive	inactive				
Cc1ccc(C#N)cc1	inactive	inactive	inactive	inactive				
CC(C)(C)CC(C)(C)c1ccc(Nc2ccc(C(C)(C)CC(C)(C)C)cc2)cc1					-3.03% [at 10.5 µM] (inactive)	-6.81% [at 10.5 µM] (inactive)	-4.09% [at 10.5 µM] (inactive)	0.323% [at 10.5 µM] (inactive)
CC[C@H]1OC(=O)[C@H](C)[C@@H](O[C@H]2C[C@@](C)(OC)[C@@H](O)[C@H](C)O2)[C@H](C)[C@@H](O[C@@H]2O[C@H](C)C[C@H](N(C)C)[C@H]2O)[C@](C)(O)C[C@@H](C)C(=O)[C@H](C)[C@@H](O)[C@]1(C)O	inactive	inactive	inactive	inactive				
C=Cc1ccncc1	inactive	inactive	inactive	inactive				
CCCC(=O)OCCC(C)CCC=C(C)C (stereo not drawn)	inactive	inactive	inactive	inactive				
CN(C)Cc1cc(C(C)(C)C)c(O)c(C(C)(C)C)c1	inactive	inactive	inactive	inactive				
O=C(CCN1CCN(CCO)CC1)N1c2ccccc2Sc2ccc(C(F)(F)F)cc21	inactive	inactive	inactive	inactive				
CN(C)[C@@H]1C(=O)C(C(N)=O)=C(O)[C@@]2(O)C(=O)C3=C(O)c4c(O)cccc4C[C@H]3C[C@@H]12	inactive	inactive	inactive	inactive				
O=C1c2c(O)cccc2Cc2cccc(O)c21	inactive	inactive	inactive	inactive				
C=CCCCCCCCCCCCCCCCC					2.13% [at 10.5 µM] (inactive)	-0.28% [at 10.5 µM] (inactive)	3.23% [at 10.5 µM] (inactive)	-0.261% [at 10.5 µM] (inactive)
Cc1cc2nc3c(=O)[nH]c(=O)nc-3n(C[C@H](O)[C@H](O)[C@H](O)CO)c2cc1C	35.2 µM (active) and 33 µM (active)	inactive	inactive	inactive				
CCOC(=O)Cn1cccc1-c1nc(-c2ccc(OC)cc2)c(-c2ccc(OC)cc2)s1	inactive	inactive	inactive	inactive				
